Out of some 290,000 compounds screened, about 60 (0.02%) were called active. Another 1% or so got no clear call; they are omitted. How the calls were made is not given here. Not all results are given here. Results with a measured potency or affinity are listed apart.
Experiment: inhibition of WNV-induced cytopathic effect – cell-based, CPE readout (AID 1621)
Conditions: West Nile virus-infected cells, at 10 µM, stronger effect = higher value

CPE inhibition, inactive:
COCCn1nnnc1C(c1cccs1)N1CCN2CCCC2C1 (stereo not drawn) 0.23%
CCOC(=O)c1c(NC(=O)CSc2cccc[n+]2[O-])sc(C(=O)Nc2ccccc2)c1C -0.77%
CCOC(=O)c1c(N)sc(C(=O)Nc2ccccc2)c1C -0.25%
Cc1cnc(NC(=O)Cc2cccs2)s1 0.29%
COc1ccc(C2c3sc(=O)[nH]c3SC3C4CCC(C4)C23)cc1OC (stereo not drawn) 0.48%
CCc1cc(C(=O)N2CCc3c([nH]c4ccccc34)C2c2ccc(OC)cc2F)no1 (stereo not drawn) 19.3%
O=C(c1cc2ncccn2n1)N1CCc2c([nH]c3ccccc23)C1c1ccccc1F (stereo not drawn) 2.67%
C=CCn1c(SCC(=O)NNC(=O)Nc2ccc(C)cc2)nnc1-c1ccccc1 0.45%
c1ccc2c(c1)CN1CCCC1=N2 0.51%
O=C1CN2C(=Nc3ccc(Br)cc3C2c2ccccc2)CCN1 (stereo not drawn) -0.54%
CCN1CCc2nc3ccccc3c(C(=O)Nc3ccc(F)cc3)c2C1 -0.07%
Cc1ccc(OCC(O)Cn2c(N3CCCCC3)nc3c2c(=O)[nH]c(=O)n3C)cc1C (stereo not drawn) -0.27%
CCOC(=O)NN1C(=O)c2ccccc2NC1c1ccccn1 (stereo not drawn) 0.09%
O=C(Nc1ccccc1N1CCCC1)c1ccccc1Cl -1.13%
Cc1ccccc1/C=N/N1C(=O)CSC1=S 0.91%
Cc1ccc2cc(CN(CCN(C)C)C(=O)Nc3ccc(Cl)cc3)c(=O)[nH]c2c1 2.9%
Cc1ccc2[nH]c(=O)c(CN(CCCN(C)C)C(=O)Nc3cccc(Cl)c3)cc2c1 -1.48%
NC(=O)c1ccc(NC(=O)CSc2nnc(-c3cccnc3)n2Cc2ccco2)cc1 -0.08%
c1ccc(COC2CCCN(Cc3nc(Cc4ccccc4)no3)C2)cc1 (stereo not drawn) -1.71%
CC(=O)Oc1ccc2occ(-c3ccccc3)c2c1 -0.4%
CCN(CC)S(=O)(=O)c1ccc(NC(=O)c2cc(-c3ccccc3)nc3ccccc23)cc1 -0.41%
CCN(CC)S(=O)(=O)c1ccc(C(=O)O)cc1 0.13%
CCOC(=O)C1(Cc2ccccc2C(F)(F)F)CCN(C2CCCC2)CC1 -0.59%
CCOC(=O)C1(Cc2ccccc2C(F)(F)F)CCN(C2CCN(C(C)=O)CC2)CC1 -1.08%
CC1CCC2C(=O)N(c3cccc(C(=O)Nc4ccccc4Cl)c3)C(=O)C2C1 (stereo not drawn) 0.29%
Cc1ccc(S(=O)(=O)c2nc(-c3cccs3)oc2SCC(N)=O)cc1 2.11%
COc1ccc2cc(-c3cc(C(=O)OCC(=O)Nc4c(C)n(C)n(-c5ccccc5)c4=O)c4ccccc4n3)ccc2c1 -0.17%
Cc1c(NC(=O)COC(=O)c2cc(-c3cccc4ccccc34)nc3ccccc23)c(=O)n(-c2ccccc2)n1C -0.96%
COc1ccc(NS(=O)(=O)c2ccc(O)c(NC(=O)c3ccc(S(=O)(=O)N4CCCCCC4)cc3)c2)cc1 2.03%
COc1ccc(/C(N)=N/OC(=O)c2ccc(Br)o2)cc1 0%
CCn1c(SCC(=O)C(C)(C)C)nnc1-c1cccnc1 -0.07%
CCN(CCN(C)C)C(=O)C1CCN(S(=O)(=O)c2c(C)noc2/C=C/c2ccccc2F)CC1 0.04%
CNC(=O)C1CCN(S(=O)(=O)c2c(C)noc2/C=C/c2ccccc2F)CC1 -1%
O=C(CCn1c(=S)[nH]c2ccccc2c1=O)N1CCCCC1 0%
O=C(N/N=C\c1ccc(S(=O)(=O)O)o1)c1ccc2c(c1)OCO2 -0.67%
O=C(NCCN1CCOCC1)c1ccc(/C=C2\Sc3ccccc3N(Cc3ccccc3F)C2=O)cc1 2.03%
CCN1CCN(CCNC(=O)c2ccc(/C=C3/Sc4ccccc4N(Cc4ccccc4C)C3=O)cc2)CC1 -0.85%
CC(NS(=O)(=O)c1ccc(Cl)cc1)C(c1cccs1)N1CCN(C)CC1 (stereo not drawn) -0.37%
CCCCOc1cccc(C(=O)Nc2ccc(S(=O)(=O)Nc3nnc(CC)s3)cc2)c1 -0.64%
COc1ccc(N=C2CC(C)(C)CC(=O)/C2=C(/O)c2ccccc2)cc1 -0.15%
COC(=O)c1scc(C)c1NC(=O)Nc1ccccc1 1.33%
O=C(NC1CCCC1)C(c1cccs1)N(CC1CCCO1)C(=O)Cc1cccs1 (stereo not drawn) -0.52%
Cc1cc(C)c(S(=O)(=O)n2c([N+](=O)[O-])cnc2C)c(C)c1 1.59%
CN1CCN(C(=O)c2ccccc2NC(=O)c2sc3ccccc3c2Cl)CC1 -1.33%
CN1CCN(c2ccccc2NC(=O)c2sc3ccccc3c2Cl)CC1 -0.79%
O=C(O)C1CCCN1C(=O)Nc1ccc(F)cc1 (stereo not drawn) -0.08%
CCN1CCN(CCNC(=O)c2ccc3nc(-c4cccc(C)c4)c(-c4cccc(C)c4)nc3c2)CC1 -1.29%
COc1ccc(-c2nc3ccc(C(=O)NCCCN4CCOCC4)cc3nc2-c2ccc(OC)cc2)cc1 0.5%
c1ccc(OCCCCn2cnc3ccccc32)cc1 -0.39%
O=C(c1ccco1)c1cn[nH]c1-c1ccc(Cl)cc1O 0.03%
CC(=O)NCC(=O)NC(C(=O)Nc1ccc2c(c1)OCCO2)c1ccc(C)cc1 (stereo not drawn) -0.73%
CN(C)S(=O)(=O)c1cccc(NC(=O)c2cncc(Br)c2)c1 0.06%
Cc1ccc(S(=O)(=O)N(C)C)cc1NC(=O)c1ccncc1 0.43%
C/C=C/c1ccc(OCCCNC(C)CC)c(OC)c1 (stereo not drawn) -0.34%
CC(/C=C/c1ccco1)=N\NC(=O)CNc1cccc(C)c1 -0.57%
CCCCOP(=O)(c1ccc(N(C)C)cc1)C(O)c1ccc(OC)cc1 (stereo not drawn) -0.79%
Cc1ccccc1NC1=CC(=O)CC(C)(C)C1 -0.82%
COc1cc(CNC(C)(C)CO)cc(Br)c1OCc1ccccc1 -0.18%
COc1cc(CNC(C)(C)CO)cc(Br)c1OCc1ccc(Cl)cc1Cl 15.4%
CC1C(O)=C(c2nc3ccccc3[nH]2)C(=N)N1c1ccccc1 (stereo not drawn) 1.12%
CC(O)CNc1ccc(-c2n[nH]c(=O)c3ccccc23)cc1[N+](=O)[O-] (stereo not drawn) -1.06%
CCCn1c(SCC(=O)N(CC)CC)nnc1-c1ccncc1 -0.86%
O=C(NCCCN1CCCC1)c1cc2c(Cl)nc3ccccc3c2s1 0.85%
CC1CCN(CCCNC(=O)c2cc3c(Cl)nc4ccccc4c3s2)CC1 3.15%
CNC(=O)OC(C)CNS(=O)(=O)c1ccc(C)cc1 (stereo not drawn) -0.03%
CCc1c(C(=O)Nc2ncn(Cc3cccc(C)c3)n2)csc1C -0.2%
COc1ccccc1C(=O)NCCC(=O)NCCc1ccccc1 0.26%
Cc1cc(C)cc(NC(=O)[C@H](Cc2c[nH]c3ccccc23)NC(=O)[C@@H]2Cc3ccccc3CN2)c1 -1.23%
Cc1ccc(NC(=O)[C@H](Cc2ccccc2)NC(=O)[C@@H]2Cc3ccccc3CN2)c(C)c1 -0.41%
CCOC(=O)c1ccc(NC(=S)N(CCCN2CCN(CC)CC2)Cc2ccco2)cc1 -0.57%
COc1cc2c(cc1OC)-c1cc(Nc3ccc(C(=O)O)cc3)nc(=O)n1CC2 -0.34%
CC(C(=O)Nc1cccc(S(=O)(=O)N2CCOCC2)c1)N1CCN(c2ccc(F)cc2)CC1 (stereo not drawn) -1.17%
CCOCC(=O)Nc1cccc(SC)c1 0.36%
CCN(CCN1CCCC1)C(=O)c1cc(COc2ccccc2SC)on1 -1.45%
O=C(COc1ccc(Cl)cc1)NC1=NN(c2ccccc2)C(=O)C1 -0.49%
CN(C)CCCNc1nc(N)c([N+](=O)[O-])c(NC2CCCCC2)n1 1.01%
Nc1nc(NCCO)nc(NC2CCCCC2)c1[N+](=O)[O-] 1.53%
CC(C)OC(=O)CC(=O)CSc1nc(-c2ccc(F)cc2)cc(-c2ccccc2)c1C#N -0.46%
O=S(=O)(CCSc1ccc(C(F)(F)F)cn1)c1ccc(Cl)cc1 -0.47%
CCCN(CCC)CCCNC(=S)Nc1ccc2nc(N3CCN(C)CC3)cc(C)c2c1 0.29%
CCCN(CCC)CCCNC(=S)Nc1ccc2nc(N3CCN(CC)CC3)cc(C)c2c1 3.38%
CCC(C)NC(=O)C1CCCN(S(=O)(=O)c2ccc(-n3cnnn3)cc2)C1 (stereo not drawn) 0.81%
Cc1ccc(S(=O)(=O)NNC(=O)Nc2cccc(F)c2)c(C)c1 0.14%

Reference: PubChem BioAssay AID1621 (Southern Research Specialized Biocontainment Screening …, 2009)
